The full list was thinned out, with hits kept by preference.
IDE exosite inh: exo-site inhibitors of human IDE, primary screen, biochemical, fluorescence anisotropy, probe displacement; Insulin-degrading enzyme (Homo sapiens), P14735; purified IDE, FL-6b probe fluorescence polarization; active compounds read low; z-score at 20 µM; actives 6.3% (n = 17,000); AID 1259349, 2017;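 active = z-score of -3 or lower, meaning strong loss of probe binding signal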;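 also: His-tagged human IDE residues 42-1019 made in E. coli with 30 nM FL-6b probe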
Target sequence (P14735 42-1019 limits assumed): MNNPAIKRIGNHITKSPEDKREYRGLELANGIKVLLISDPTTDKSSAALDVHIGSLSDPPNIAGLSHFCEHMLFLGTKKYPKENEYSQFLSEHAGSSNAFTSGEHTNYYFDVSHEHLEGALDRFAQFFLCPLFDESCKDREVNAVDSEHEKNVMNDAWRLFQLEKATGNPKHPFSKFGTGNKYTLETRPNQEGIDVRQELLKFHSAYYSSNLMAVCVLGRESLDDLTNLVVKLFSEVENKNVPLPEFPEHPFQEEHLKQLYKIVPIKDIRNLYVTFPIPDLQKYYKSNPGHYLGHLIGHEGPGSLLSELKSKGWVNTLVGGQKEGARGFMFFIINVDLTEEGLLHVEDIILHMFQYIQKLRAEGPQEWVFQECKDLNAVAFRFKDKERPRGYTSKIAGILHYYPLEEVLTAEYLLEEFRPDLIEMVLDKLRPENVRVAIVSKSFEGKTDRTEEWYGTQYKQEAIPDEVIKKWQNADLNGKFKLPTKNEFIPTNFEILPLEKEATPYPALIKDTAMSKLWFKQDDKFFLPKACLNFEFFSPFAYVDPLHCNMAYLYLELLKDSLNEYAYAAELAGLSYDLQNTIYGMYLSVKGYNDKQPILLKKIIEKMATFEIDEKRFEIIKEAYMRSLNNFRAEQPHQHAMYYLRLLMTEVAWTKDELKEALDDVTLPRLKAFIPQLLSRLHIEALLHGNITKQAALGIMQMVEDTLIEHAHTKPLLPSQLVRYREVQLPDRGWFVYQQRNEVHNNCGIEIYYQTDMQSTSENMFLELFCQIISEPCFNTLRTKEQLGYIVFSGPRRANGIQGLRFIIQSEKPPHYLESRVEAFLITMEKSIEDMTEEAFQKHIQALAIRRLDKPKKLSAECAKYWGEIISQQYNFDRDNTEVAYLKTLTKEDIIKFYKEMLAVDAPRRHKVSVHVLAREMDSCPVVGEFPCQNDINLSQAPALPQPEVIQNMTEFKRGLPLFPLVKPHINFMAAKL
Large screens that a line does not name were inactive.

N#C[C@@H]1N[C@@H](CO)[C@@H]1c1ccc(-c2cccc(F)c2)cc1	none
OC[C@@H]1[C@H](c2ccc(-c3cccnc3)cc2)[C@@H]2CN(CC3CC3)CCCCN12	none
COc1ccc(-c2ccc([C@H]3[C@H](CO)N[C@@H]3C#N)cc2)cc1	none
COc1ccccc1-c1ccc([C@@H]2[C@@H](CO)N3CCCCN(C(=O)CN4CCOCC4)C[C@H]23)cc1	none
N#Cc1ccc(-c2ccc([C@H]3[C@@H](CO)N4C(=O)CNC[C@H]34)cc2)cc1	none
C[C@@H]1CN([C@@H](C)CO)C(=O)c2cc(NC(=O)Nc3ccc4c(c3)OCO4)ccc2O[C@@H](C)CCCCO[C@H]1CN(C)C(=O)CCCN(C)C	none
CCC(=O)N1[C@H](CNC(=O)COC)[C@H](c2ccc(-c3ccccc3)cc2)[C@@H]1CO	none
COc1ccc(-c2ccc([C@@H]3[C@@H](CO)N4C(=O)CN(C(=O)Cc5ccccn5)C[C@H]34)cc2)cc1	none
CC(C)[C@@H]1CC=CC[C@H](C)Oc2ccccc2C(=O)N(C)[C@H](C(C)C)C(=O)N1 (mixture of isomers)	none
C/C=C/c1ccc([C@@H]2[C@@H](CO)N(C(=O)c3cnccn3)C23CN(C(=O)C2CCC2)C3)cc1	none
O=C(Nc1ccccc1)N1CCCCN2[C@H](CO)[C@H](c3ccc(C#Cc4ccccn4)cc3)[C@H]2C1	none
Cc1ccccc1-c1ccc([C@H]2[C@@H](CO)N3CCCCN(CC4CC4)C[C@H]23)cc1	IDE exosite inh -11
CC(=O)N1CCCCN2[C@H](C1)[C@H](c1ccc(-c3ccncc3)cc1)[C@@H]2CO	none
C[C@@H](NC(=O)C[C@@H]1CC[C@H]2[C@H](COc3ccc(NS(=O)(=O)c4ccc(Cl)cc4)cc3C(=O)N2C)O1)c1ccccc1	none
COCC(=O)N1CCCCN2[C@H](CO)[C@@H](c3ccc(C#Cc4ccccc4)cc3)[C@@H]2C1	IDE exosite inh -8.53
OC[C@H]1[C@@H](c2ccc(C#Cc3ccccc3F)cc2)[C@@H]2CN(Cc3cncnc3)CCCCN12	IDE exosite inh -15.1
O=C(Cc1ccccc1)N1CC(=O)N2[C@H](CO)[C@@H](c3ccc(-c4ccc(F)cc4)cc3)[C@H]2C1	none
C[C@@H](O)C#Cc1ccc([C@H]2[C@H](CO)N3CCCCN(C(=O)Nc4ccccc4)C[C@@H]23)cc1	none
CO[C@H](CN(C)S(=O)(=O)c1ccc(C)cc1)[C@H](C)CN(C(=O)Nc1ccccc1F)[C@H](C)CO	none
CCC(=O)N1CC(=O)N2[C@H](CO)[C@@H](c3ccc(-c4ccccc4F)cc3)[C@H]2C1	none
CS(=O)(=O)N1[C@H](C#N)[C@H](c2ccc(C#CC3CCCCC3)cc2)[C@H]1CO	none
COc1ccc2c3c([nH]c2c1)[C@H](CO)N(C(=O)NC(C)C)CC31CCN(C(=O)c2cnccn2)CC1	none
O=C(NC1CCCC1)N1CCCCN2[C@H](CO)[C@H](c3ccc(-c4cncnc4)cc3)[C@@H]2C1	none
C[C@@H]1CN([C@@H](C)CO)C(=O)c2cc(NC(=O)Nc3cccc4ccccc34)ccc2O[C@@H](C)CCCCO[C@@H]1CN(C)S(=O)(=O)c1cn(C)cn1	IDE exosite inh -3.9
CC(=O)N1CC(=O)N2[C@H](CO)[C@@H](c3ccc(-c4cccc(C(=O)N(C)C)c4)cc3)[C@H]2C1	none
COc1ccc2c3c(n(C)c2c1)[C@H](CO)N(C(=O)C1CCC1)CC31CCN(CC2CCCC2)CC1	none
COc1cccc(-c2ccc([C@H]3[C@@H](CO)N4CCCCN(S(=O)(=O)c5cccs5)C[C@@H]34)cc2)c1	none
O=C1CN(S(=O)(=O)c2ccccc2)C[C@H]2[C@@H](c3ccc(Br)cc3)[C@@H](CO)N12	none
O=C(NC1CCCC1)N1CCCCN2[C@H](C1)[C@H](c1ccc(-c3ccccc3)cc1)[C@@H]2CO	none
CNC[C@H]1OCCCC[C@@H](C)Oc2ccc(N)cc2C(=O)N([C@@H](C)CO)C[C@@H]1C	none
O=C(C[C@@H]1C[C@H]2c3cc(NC(=O)NC4CCCC4)ccc3O[C@H]2[C@H](CO)O1)NCc1ccccc1F	none
Cc1cccc(-c2ccc([C@H]3[C@@H](CO)N4CCCCN(S(=O)(=O)c5cn(C)cn5)C[C@H]34)cc2)c1	IDE exosite inh -11
Cc1ccccc1-c1ccc([C@H]2[C@H]3CN(C(=O)NC4CCCC4)CC(=O)N3[C@H]2CO)cc1	IDE exosite inh -12.4
COc1ccccc1NC(=O)N1CC(=O)N2[C@H](CO)[C@H](c3ccc(C#CCC(C)C)cc3)[C@@H]2C1	none
COc1ccccc1-c1ccc([C@@H]2[C@@H](C#N)N(C(=O)C3CC3)[C@H]2CO)cc1	IDE exosite inh -10.6
CN(C)CC(=O)N1[C@H](CO)[C@@H](c2ccccc2-c2ccccc2F)[C@@H]1C#N	none
COCC(=O)N1CCCCN2[C@@H](CO)[C@H](c3ccc(C#Cc4cccnc4)cc3)[C@@H]2C1	IDE exosite inh -6.3
COc1ccc(S(=O)(=O)N(C)C[C@@H]2OCCCC[C@H](C)Oc3ccc(NC(=O)Cc4ccccc4)cc3C(=O)N([C@@H](C)CO)C[C@H]2C)cc1	none
CC(C)C#Cc1ccc([C@@H]2[C@H](CO)N3C(=O)CN(C(=O)NC4CCCC4)C[C@@H]23)cc1	none
O=C(c1ccc2c(c1)OCO2)N1CC(=O)N2[C@H](C1)[C@H](c1ccc(C#Cc3ccccc3)cc1)[C@@H]2CO	IDE exosite inh -3.5
